Laboratory results: PubChem BioAssay (NCI)
The panel holds about 79,000 compounds, 15% with a hit somewhere; the sample as a whole holds those more often. The source made the active and inactive calls. Rule as the data show it: active = growth inhibition above about 70%; inactive = the rest.

Key:
[1] = NCI Yeast Anticancer Drug Screen. Data for the rad52 strain (AID 147);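 also: 0% = growth of vehicle-treated control cultures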; settings: S. cerevisiae rad52 mutant growth inhibition, stronger effect = higher value
Method in brief: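 The repair-mutant yeast strain was incubated with compounds, then growth was read and inhibition derived relative to vehicle.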

[2] = NCI Yeast Anticancer Drug Screen. Data for the wt1 strain (AID 149);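 also: 0% = growth of vehicle-treated wt1 cultures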; settings: S. cerevisiae wt1 strain (SPY 50644) growth inhibition, stronger effect = higher value
Method in brief: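 Readout: yeast growth inhibition, normalised to vehicle controls, in the wt1 strain exposed to test compounds.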

[3] = NCI Yeast Anticancer Drug Screen. Data for the rad50EPP+ strain (AID 151);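 also: 0% = growth of vehicle-treated control cultures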; settings: S. cerevisiae rad50 mutant strain, stronger effect = higher value
Method in brief: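 Vehicle-normalised growth inhibition; rad50EPP+ yeast strain, altered in DNA damage repair, compound-treated.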

[4] = NCI Yeast Anticancer Drug Screen. Data for the mgt1 strain (AID 153); settings: S. cerevisiae mgt1 mutant growth inhibition, stronger effect = higher value
Method in brief: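 Vehicle-normalized growth inhibition is determined in mgt1 yeast, a strain selected for a defined alteration in DNA repair or cell cycle control.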

[5] = NCI Yeast Anticancer Drug Screen. Data for the rad50 strain (AID 155);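 also: 0% = growth of vehicle-only cultures of the same strain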; settings: S. cerevisiae rad50 strain growth inhibition, stronger effect = higher value
Method in brief: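 Compounds were tested on a yeast strain with an engineered DNA damage repair alteration; the reported value is growth inhibition normalised to vehicle treatment.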

[6] = NCI Yeast Anticancer Drug Screen. Data for the mec2-1 strain (AID 157); settings: S. cerevisiae mec2-1 strain, stronger effect = higher value
Method in brief: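 Mutant yeast (mec2-1) grown with compound; growth inhibition relative to vehicle control reported.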

[7] = NCI Yeast Anticancer Drug Screen. Data for the rad14 strain (AID 159);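 also: 0% = growth of vehicle-treated control cultures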; settings: S. cerevisiae rad14 strain growth inhibition, stronger effect = higher value
Method in brief: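 Compound-treated yeast with a defined DNA-repair lesion; growth inhibition normalised to vehicle-treated cultures.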

[8] = NCI Yeast Anticancer Drug Screen. Data for the sgs1 mgt1 strain (AID 161);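 also: 0% = growth of cultures given vehicle only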; settings: S. cerevisiae sgs1 mgt1 strain, stronger effect = higher value
Method in brief: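 Compounds are added to genetically altered yeast, and growth is compared with cultures given vehicle alone to give percent inhibition.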

[9] = NCI Yeast Anticancer Drug Screen. Data for the CLN2oe strain (AID 163);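 also: 0% = growth of vehicle-only control cultures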; settings: S. cerevisiae CLN2oe strain, stronger effect = higher value
Method in brief: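 Compounds are applied to yeast harbouring a defined cell-cycle control change; reduced growth compared with vehicle-treated controls gives the value.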

[10] = NCI Yeast Anticancer Drug Screen. Data for the cln2 rad14 strain (AID 165);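 also: 0% = growth equal to vehicle treated cultures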; settings: S. cerevisiae cln2 rad14 strain, stronger effect = higher value
Method in brief: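 Readout is yeast growth inhibition versus vehicle-treated controls, using a strain with cln2 and rad14 alterations exposed to compound.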

[11] = NCI Yeast Anticancer Drug Screen. Data for the bub3 strain (AID 167); settings: S. cerevisiae bub3 mutant strain, stronger effect = higher value
Method in brief: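 Growth of a checkpoint-deficient yeast mutant is measured after compound exposure. Values represent inhibition relative to vehicle.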

[12] = NCI Yeast Anticancer Drug Screen. Data for the wt2 strain (AID 169);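 also: 0% = growth of vehicle-treated yeast cultures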; settings: S. cerevisiae wt2 strain growth inhibition, stronger effect = higher value
Method in brief: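 Against vehicle-treated controls, the growth of yeast exposed to each compound was compared, and the inhibition was recorded.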

[13] = NCI Yeast Anticancer Drug Screen. Data for the mlh1 strain (AID 171);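 also: 0% = growth of vehicle-treated control cultures of the same strain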; settings: S. cerevisiae mlh1 strain growth inhibition, stronger effect = higher value
Method in brief: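 Measured: yeast growth. Reference: vehicle-treated controls. Organism: strain with a defined alteration affecting DNA damage repair or cell cycle control, treated with compound.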

[14] = NCI Yeast Anticancer Drug Screen. Data for the sgs1 strain (AID 173);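 also: 0% = growth of vehicle-only control cultures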; settings: S. cerevisiae sgs1 mutant, stronger effect = higher value
Method in brief: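 Each compound was added to cultures of the altered yeast strain. Growth was recorded, and inhibition was derived by comparison with vehicle controls.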

[15] = NCI Yeast Anticancer Drug Screen. Data for the mlh1 rad18 strain (AID 175); settings: S. cerevisiae mlh1 rad18 strain growth inhibition, stronger effect = higher value
Method in brief: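 Genetically defined yeast (DNA repair-deficient) exposed to compounds; growth inhibition determined relative to vehicle.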

[16] = NCI Yeast Anticancer Drug Screen. Data for the rad18 strain (AID 177); settings: S. cerevisiae rad18 mutant growth inhibition, stronger effect = higher value
Method in brief: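 Vehicle-treated cultures served as the baseline for scoring compound-induced growth inhibition in DNA-repair-mutant yeast.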

[17] = at 5.0 µM (retest, dose inferred, filed as 0.5)
[18] = at 50.0 µM (retest, dose inferred, filed as 5.0)

CCC1(O)C(=O)OCc2c1cc1n(c2=O)Cc2cc3ccccc3nc2-1 (stereo not drawn)
growth inhibition ([1]; at 1.2 µM): 73% (active) | growth inhibition ([1]; at 3.7 µM): 92% (active) | growth inhibition ([1]; at 11.0 µM): 95% (active) | growth inhibition ([1]; at 33.0 µM): 94% (active) | growth inhibition ([1]; at 100.0 µM): 95% (active) | growth inhibition ([2]; at 1.2 µM): -3% (inactive) | growth inhibition ([2]; at 3.7 µM): 28% (inactive) | growth inhibition ([2]; at 11.0 µM): 15% (inactive) | growth inhibition ([2]; at 33.0 µM): 5% (inactive) | growth inhibition ([2]; at 100.0 µM): 13% (inactive) | growth inhibition ([3]; at 1.2 µM): 29% (inactive) | growth inhibition ([3]; at 3.7 µM): 54% (inactive) | growth inhibition ([3]; at 11.0 µM): 70% (active) | growth inhibition ([3]; at 33.0 µM): 75% (active) | growth inhibition ([3]; at 100.0 µM): 86% (active) | growth inhibition ([4]; at 1.2 µM): -11% (inactive) | growth inhibition ([4]; at 3.7 µM): -3% (inactive) | growth inhibition ([4]; at 11.0 µM): -4% (inactive) | growth inhibition ([4]; at 33.0 µM): -3% (inactive) | growth inhibition ([4]; at 100.0 µM): 10% (inactive) | growth inhibition ([5]; at 1.2 µM): 74% (active) | growth inhibition ([5]; at 3.7 µM): 91% (active) | growth inhibition [5, 17]: 94% (active) | growth inhibition ([5]; at 11.0 µM): 95% (active) | growth inhibition ([5]; at 33.0 µM): 94% (active) | growth inhibition [5, 18]: 96% (active) | growth inhibition ([5]; at 50.0 µM): 86.2% (active) | growth inhibition ([5]; at 100.0 µM): 94% (active) | growth inhibition ([6]; at 1.2 µM): -9% (inactive) | growth inhibition ([6]; at 3.7 µM): -2% (inactive) | growth inhibition [6, 17]: 21% (inactive) | growth inhibition ([6]; at 11.0 µM): 23% (inactive) | growth inhibition ([6]; at 33.0 µM): 36% (inactive) | growth inhibition [6, 18]: 89% (active) | growth inhibition ([6]; at 50.0 µM): 77.2% (active) | growth inhibition ([6]; at 100.0 µM): 82% (active) | growth inhibition ([7]; at 1.2 µM): -4% (inactive) | growth inhibition ([7]; at 3.7 µM): 7% (inactive) | growth inhibition ([7]; at 11.0 µM): 5% (inactive) | growth inhibition ([7]; at 33.0 µM): 12% (inactive) | growth inhibition ([7]; at 100.0 µM): 24% (inactive) | growth inhibition [8, 17]: 23% (inactive) | growth inhibition [8, 18]: 56% (inactive) | growth inhibition ([8]; at 50.0 µM): 47.5% (inactive) | growth inhibition ([9]; at 1.2 µM): 12% (inactive) | growth inhibition ([9]; at 3.7 µM): 26% (inactive) | growth inhibition ([9]; at 11.0 µM): 33% (inactive) | growth inhibition ([9]; at 33.0 µM): 18% (inactive) | growth inhibition ([9]; at 100.0 µM): 41% (inactive) | growth inhibition [10, 17]: 6% (inactive) | growth inhibition [10, 18]: 27% (inactive) | growth inhibition ([10]; at 50.0 µM): 19.3% (inactive) | growth inhibition ([11]; at 1.2 µM): -14% (inactive) | growth inhibition ([11]; at 3.7 µM): 9% (inactive) | growth inhibition [11, 17]: 12% (inactive) | growth inhibition ([11]; at 11.0 µM): -3% (inactive) | growth inhibition ([11]; at 33.0 µM): 1% (inactive) | growth inhibition [11, 18]: 27% (inactive) | growth inhibition ([11]; at 50.0 µM): -24.9% (inactive) | growth inhibition ([11]; at 100.0 µM): 10% (inactive) | growth inhibition ([12]; at 1.2 µM): 6% (inactive) | growth inhibition ([12]; at 3.7 µM): 4% (inactive) | growth inhibition ([12]; at 11.0 µM): -1% (inactive) | growth inhibition ([12]; at 33.0 µM): 1% (inactive) | growth inhibition ([12]; at 100.0 µM): 10% (inactive) | growth inhibition ([13]; at 1.2 µM): -5% (inactive) | growth inhibition ([13]; at 3.7 µM): 13% (inactive) | growth inhibition ([13]; at 11.0 µM): 15% (inactive) | growth inhibition ([13]; at 33.0 µM): 2% (inactive) | growth inhibition ([13]; at 100.0 µM): 15% (inactive) | growth inhibition ([14]; at 1.2 µM): 1% (inactive) | growth inhibition ([14]; at 3.7 µM): 15% (inactive) | growth inhibition ([14]; at 11.0 µM): 23% (inactive) | growth inhibition ([14]; at 33.0 µM): 35% (inactive) | growth inhibition ([14]; at 100.0 µM): 48% (inactive) | growth inhibition [15, 17]: 36% (inactive) | growth inhibition [15, 18]: 70% (active) | growth inhibition ([15]; at 50.0 µM): -27.3% (inactive) | growth inhibition ([16]; at 1.2 µM): -6% (inactive) | growth inhibition ([16]; at 3.7 µM): 15% (inactive) | growth inhibition ([16]; at 11.0 µM): 21% (inactive) | growth inhibition ([16]; at 33.0 µM): 4% (inactive) | growth inhibition ([16]; at 100.0 µM): 7% (inactive)
